Results from PubChem BioAssay AID1159580 (chemical genetic matrix, 2015).
Values joined by “and” are separate entries in the source; they are usually repeats but may differ in a detail not shown here. Equal entries are not always repeated. The campaign covered roughly 5,500 compounds. About 2,000 (36%) were called active. Another 18% or so got no clear call; they are omitted. Cut-off read from the data, not from the text of the source: active = normalized growth mostly below about 0.91 (no sharp cut-off); inconclusive = no clear call, values can overlap the other calls; inactive = mostly above about 0.92. The list shows a part of the results.

Assay: chemical genetic growth profiling, strain panel (AID 1159580);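 note: tested at 20 µM; growth read once vehicle control cultures reached saturation at 30 °C; 1 = growth at the plate median or of vehicle wells; lower values mean less growth of the strain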
Conditions: S. cerevisiae deletion strains, growth OD
[1] = locus YMR307W, strain GAS1, hits give low values
[2] = locus YNL322C, strain KRE1, hits give low values
[3] = locus YPL055C, strain LGE1, hits give low values

Measured: normalized growth

c1cnc(N2CCN(Cc3ccc4c(c3)OCO4)CC2)nc1
inactive: locus YAL013W, strain DEP1, hits give low values 0.95 | locus YAL040C, strain CLN3, hits give low values 0.967 | locus YCL061C, strain MRC1 (second series), hits give low values 0.982 | locus YDR150W, strain NUM1, hits give low values 0.996 | locus YDR363W, strain ESC2, hits give low values 0.988 | locus YER002W, strain NOP16, hits give low values 0.988 | locus YGR078C, strain PAC10, hits give low values 0.993 | [1] 0.999 | locus YNL175C, strain NOP13, hits give low values 1 | locus YNL197C, strain WHI3, hits give low values 0.976 | locus YNL224C, strain SQS1, hits give low values 0.985 | [2] 0.979 | locus YOR083W, strain WHI5 (second series), hits give low values 0.985 | [3] 0.991

NCCC(=O)N[C@@H](Cc1cnc[nH]1)C(=O)O
inactive: locus YAL021C, strain ccr4, hits give low values 0.997 | locus YAL026C, strain drs2, hits give low values 1.01 | locus YAL030W, strain snc1, hits give low values 1.01 | locus YBL061C, strain skt5, hits give low values 1.01 | locus YBR009C, strain hhf1, hits give low values 1.01 | locus YBR021W, strain FUR4, hits give low values 1.06 | locus YBR023C, strain chs3, hits give low values 1 | locus YBR171W, strain sec66, hits give low values 1.02 | locus YBR229C, strain ROT2, hits give low values 0.993 | locus YBR231C, strain swc5, hits give low values 1.01 | locus YBR279W, strain paf1, hits give low values 1.01 | locus YCL011C, strain gbp2, hits give low values 1.01 | locus YCL016C, strain dcc1, hits give low values 1.01 | locus YCL029C, strain bik1, hits give low values 0.967 | locus YCL061C, strain MRC1, hits give low values 1.01 | locus YCL069W, strain vba3, hits give low values 1.01 | locus YCR088W, strain abp1, hits give low values 1.01 | locus YDL005C, strain med2, hits give low values 1.01 | locus YDL035C, strain GPR1, hits give low values 0.997 | locus YDL040C, strain nat1, hits give low values 0.998 | locus YDL074C, strain BRE1, hits give low values 1.01 | locus YDL101C, strain DUN1, hits give low values 0.994 | locus YDL134C, strain PPH21, hits give low values 1.04 | locus YDL185W, strain tfp1, hits give low values 0.957 | locus YDL192W, strain arf1, hits give low values 0.98 | locus YDR001C, strain nth1, hits give low values 1.01 | locus YDR069C, strain doa4, hits give low values 1.01 | locus YDR101C, strain arx1, hits give low values 0.99 | locus YDR137W, strain rgp1, hits give low values 1.01 | locus YDR159W, strain sac3, hits give low values 1.02 | locus YDR162C, strain NBP2, hits give low values 1.03 | locus YDR195W, strain ref2 0.978 | locus YDR297W, strain sur2, hits give low values 1.01 | locus YDR318W, strain mcm21, hits give low values 0.986 | locus YDR334W, strain swr1, hits give low values 1.01 | locus YDR335W, strain msn5, hits give low values 1.01 | locus YDR388W, hits give low values 0.979 | locus YDR392W, strain spt3, hits give low values 1.03 | locus YDR502C, strain sam2, hits give low values 0.997 | locus YEL003W, strain gim4, hits give low values 1.02 | locus YEL037C, strain rad23, hits give low values 1.01 | locus YEL061C, strain CIN8 (second series), hits give low values 1.01 | locus YEL061C, strain CIN8, hits give low values 0.997 | locus YER015W, strain faa2, hits give low values 1.01 | locus YER016W, strain bim1, hits give low values 1 | locus YER110C, hits give low values 0.972 | locus YER111C, strain swi4, hits give low values 0.992 | locus YER155C, strain BEM2 (second series), hits give low values 1.03 | locus YER155C, strain BEM2, hits give low values 0.999 | locus YER167W, strain BCK2, hits give low values 0.99 | locus YFR010W, strain ubp6, hits give low values 1.02 | locus YGL078C, strain dbp3, hits give low values 0.999 | locus YGL086W, strain mad1, hits give low values 1 | locus YGL167C, strain pmr1, hits give low values 1.01 | locus YGL173C, strain kem1, hits give low values 1.01 | locus YGL227W, strain vid30, hits give low values 1.01 | locus YGL240W, strain doc1, hits give low values 1.01 | locus YGL248W, strain PDE1, hits give low values 1 | locus YGL253W, strain hxk2, hits give low values 1.02 | locus YGR135W, strain pre9, hits give low values 0.977 | locus YGR229C, strain SMI1, hits give low values 1.02 | locus YGR252W, strain gcn5, hits give low values 1.05 | locus YHR013C, strain ard1, hits give low values 1.04 | locus YHR027C, strain rpn1, hits give low values 1.02 | locus YHR030C, strain SLT2, hits give low values 0.983 and 1.01 | locus YHR079C, strain IRE1 (second series), hits give low values 0.979 | locus YHR079C, strain IRE1, hits give low values 1.02 | locus YHR094C, strain hxt1, hits give low values 0.987 | locus YHR129C, strain ARP1, hits give low values 0.994 | locus YHR142W, strain chs7, hits give low values 1.03 | locus YHR200W, strain rpn10, hits give low values 0.986 | locus YIL066C, strain RNR3, hits give low values 1.01 | locus YIL073C, strain SPO22, hits give low values 0.942 | locus YIL125W, strain kgd1, hits give low values 0.975 | locus YIR030C, strain dcg1, hits give low values 0.983 | locus YJL092W, strain hpr5, hits give low values 1.01 | locus YJL095W, strain BCK1 (second series), hits give low values 1.02 | locus YJL095W, strain BCK1, hits give low values 1.02 and 1.01 | locus YJL115W, strain asf1, hits give low values 1.02 | locus YJL129C, strain trk1, hits give low values 1.02 | locus YJL134W, strain LCB3, hits give low values 0.988 | locus YJL154C, strain vps35, hits give low values 1.01 | locus YJL164C, strain tpk1, hits give low values 1.01 | locus YJL166W, strain qcr8, hits give low values 1.01 | locus YJL168C, strain set2, hits give low values 0.985 | locus YJL187C, strain SWE1 (second series), hits give low values 0.999 | locus YJL187C, strain SWE1, hits give low values 1 | locus YJR043C, strain POL32, hits give low values 1.02 | locus YJR066W, strain TOR1, hits give low values 0.968 | locus YKL009W, strain mrt4, hits give low values 0.94 | locus YKL068W, hits give low values 0.978 | locus YKL085W, strain MDH1 (second series), hits give low values 0.975 | locus YKL085W, strain MDH1, hits give low values 0.975 | locus YKL160W, strain elf1, hits give low values 1.01 | locus YKL190W, strain CNB1, hits give low values 0.991 | locus YKR001C, strain vps1, hits give low values 1.02 | locus YKR026C, strain gcn3, hits give low values 1.01 | locus YKR091W, strain srl3, hits give low values 1.01 | locus YLL001W, strain dnm1, hits give low values 1 | locus YLL026W, hits give low values 1.01 | locus YLL041C, strain sdh2, hits give low values 1.01 | locus YLR027C, strain aat2, hits give low values 0.997 | locus YLR039C, strain RIC1, hits give low values 1.01 | locus YLR058C, strain SHM2, hits give low values 0.987 | locus YLR102C, strain apc9, hits give low values 0.991 | locus YLR113W, strain HOG1, hits give low values 0.985 | locus YLR221C, strain rsa3, hits give low values 1.01 | locus YLR258W, strain gsy2, hits give low values 1.02 | locus YLR262C, strain YPT6 (second series), hits give low values 1.02 | locus YLR262C, strain YPT6, hits give low values 0.93 | locus YLR268W, strain sec22, hits give low values 0.982 | locus YLR320W, strain mms22, hits give low values 1.02 | locus YLR330W, strain CHS5, hits give low values 0.983 | locus YLR342W, strain FKS1 (second series), hits give low values 1.01 | locus YLR342W, strain FKS1, hits give low values 1.02 | locus YLR357W, strain rsc2, hits give low values 1.03 | locus YLR370C, strain arc18, hits give low values 1.01 | locus YLR371W, strain rom2, hits give low values 0.978 | locus YLR384C, strain iki3, hits give low values 1.02 | locus YLR418C, strain cdc73, hits give low values 1 | locus YML016C, strain PPZ1, hits give low values 0.992 | locus YML032C, strain rad52, hits give low values 0.976 | locus YML120C, strain ndi1, hits give low values 1.01 | locus YML124C, strain tub3, hits give low values 0.986 | locus YMR058W, strain fet3, hits give low values 1.02 | locus YMR078C, strain ctf18, hits give low values 0.984 | locus YMR125W, strain sto1, hits give low values 1.01 | locus YMR129W, hits give low values 1.01 | locus YMR205C, strain PFK2, hits give low values 1.01 | locus YMR223W, strain ubp8, hits give low values 0.979 | locus YMR231W, strain pep5, hits give low values 0.985 | [1] 1.08 | locus YNL067W, strain RPL9B, hits give low values 1.01 | locus YNL071W, strain lat1, hits give low values 1.01 | locus YNL128W, strain TEP1, hits give low values 0.989 | locus YNL153C, strain GIM3, hits give low values 1.02 | locus YNL183C, strain NPR1, hits give low values 0.983 | locus YNL209W, strain ssb2, hits give low values 1 | locus YNL233W, strain BNI4, hits give low values 1.03 | locus YNL248C, strain rpa49, hits give low values 1.02 | locus YNL250W, strain rad50, hits give low values 0.97 | locus YNL271C, strain bni1, hits give low values 0.988 | locus YNL298W, strain CLA4, hits give low values 0.996 | locus YNL307C, strain MCK1, hits give low values 0.984 | locus YNL322C, strain KRE1 (second series), hits give low values 1.02 | [2] 0.994 | locus YNR049C, strain mso1, hits give low values 1.01 | locus YNR052C, strain pop2, hits give low values 0.982 | locus YOL012C, strain htz1 0.915 | locus YOL147C, strain pex11, hits give low values 0.993 | locus YOR001W, strain rrp6, hits give low values 1.01 | locus YOR061W, strain CKA2, hits give low values 0.99 | locus YOR069W, strain VPS5, hits give low values 0.993 | locus YOR070C, strain gyp1, hits give low values 1.02 | locus YOR080W, strain dia2, hits give low values 1 | locus YOR083W, strain WHI5, hits give low values 1.02 | locus YOR106W, strain vam3, hits give low values 1.03 | locus YOR136W, strain idh2, hits give low values 0.99 | locus YOR144C, strain elg1, hits give low values 1.01 | locus YOR184W, strain ser1, hits give low values 1.01 | locus YOR231W, strain MKK1, hits give low values 1.02 | locus YOR265W, strain rbl2, hits give low values 0.999 | locus YOR270C, strain vph1, hits give low values 1.08 | locus YOR290C, strain snf2, hits give low values 1.02 | locus YOR316C, strain cot1, hits give low values 0.983 | locus YPL051W, strain arl3, hits give low values 1.01 | [3] 1.03 | locus YPL078C, strain atp4, hits give low values 1.01 | locus YPL106C, strain sse1, hits give low values 1.02 | locus YPL240C, strain hsp82, hits give low values 1.01 | locus YPL241C, strain CIN2, hits give low values 0.996 | locus YPL256C, strain CLN2, hits give low values 1.04 | locus YPR119W, strain clb2, hits give low values 0.984 | locus YPR141C, strain kar3, hits give low values 0.973 | locus YPR163C, strain tif3, hits give low values 0.975 | locus YPR167C, strain met16, hits give low values 1.01 | strain wtn01, hits give low values 0.999
